In all, about 8,300 sequences were measured (“log2 fold change of degron read counts, EGFP-low vs EGFP+ sorted cells (limma voom), compound-induced degradation”: median about -1.1, highest 2% from about 3.2 on). The sample holds the highest values, similar sequences and a random draw of the others, so the mix is not that of the screen.
T1: CRBN, Q96SW2
T1 chain: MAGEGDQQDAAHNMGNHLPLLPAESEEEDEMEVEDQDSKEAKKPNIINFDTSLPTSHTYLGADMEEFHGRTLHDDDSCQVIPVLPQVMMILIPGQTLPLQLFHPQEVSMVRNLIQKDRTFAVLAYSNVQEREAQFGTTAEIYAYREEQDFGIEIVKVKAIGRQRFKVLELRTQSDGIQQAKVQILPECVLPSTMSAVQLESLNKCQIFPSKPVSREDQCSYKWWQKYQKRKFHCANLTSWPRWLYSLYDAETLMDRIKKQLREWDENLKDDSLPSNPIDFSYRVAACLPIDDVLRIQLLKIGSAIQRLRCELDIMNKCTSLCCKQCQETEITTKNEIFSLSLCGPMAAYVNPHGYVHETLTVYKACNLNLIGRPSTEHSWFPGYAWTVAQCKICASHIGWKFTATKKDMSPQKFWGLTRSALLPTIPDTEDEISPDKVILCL


Target: T1, CRBN, Q96SW2
Assay: log2 fold change of degron read counts, EGFP-low vs EGFP+ sorted cells (limma voom), compound-induced degradation; higher = more compound-induced degradation of the degron-EGFP fusion; degrons are variants of IKZF1/3 zinc finger 2; compound dose not given here
Details: Jurkat, 18 h
[1] = compound: compound 19 (5-tert-butyl-thalidomide)
[2] = compound: compound 22 (5-morpholino-thalidomide)
[3] = compound: compound 33 (diphenyl IMiD analogue)
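Also: pooled lentiviral library of zinc finger degron-EGFP fusions in mCherry-positive Jurkat cells, FACS-sorted after compound exposure, with degron abundance counted by next-generation sequencing.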

Row | Sequence | log2 fold change of degron read counts [1] | log2 fold change of degron read counts [2] | log2 fold change of degron read counts [3] | log2 fold change of degron read counts (compound: thalidomide)
1 | FKCNICGATFTQKGNLLRHIKL [46F_47K_49N_50I_52G_53A_54T_55F_67L_, Q9UKT9] | -2.19 | -2.52 | -3.31 | -1.21
2 | FACDICGAGFTQKGNLLRHIKL [46F_47A_49D_50I_52G_53A_54G_55F_67L_, Q9UKT9] | 2.54 | 0.463 | -0.84 | -1.45
3 | FECPICGRFFTQKGNLLRHIKL [46F_47E_49P_50I_52G_53R_54F_55F_67L_, Q9UKT9] | -1.85 | -1.84 | -0.566 | 0.632
4 | FFCEICGHTFTQKGNLLRHIKL [46F_47F_49E_50I_52G_53H_54T_55F_67L_, Q9UKT9] | -2.85 | -2.26 | -2.37 | -2.09
5 | FYCEQCGALFTQKGNLLRHIKL [46F_47Y_49E_50Q_52G_53A_54L_55F_67L_, Q9UKT9] | -0.0809 | 0.128 | -0.131 | -1.75
6 | FYCPICGRAFTQKGNLLRHIKL [46F_47Y_49P_50I_52G_53R_54A_55F_67L_, Q9UKT9] | -3.1 | -2.69 | -2.69 | -3.4
7 | FHCPQCGATFTQKGNLLRHIKL [46F_47H_49P_50Q_52G_53A_54T_55F_67L_, Q9UKT9] | -1.34 | -1.81 | 0.0255 | -1.77
8 | FRCDVCGAEFTQKGNLLRHIKL [46F_47R_49D_50V_52G_53A_54E_55F_67L_, Q9UKT9] | -2.43 | -1.82 | 0.12 | -1.26
9 | FMCDVCGATFTQKGNLLRHIKL [46F_47M_49D_50V_52G_53A_54T_55F_67L_, Q9UKT9] | -2.12 | -2.03 | 0.562 | -1.29
10 | FICPICGALFTQKGNLLRHIKL [46F_47I_49P_50I_52G_53A_54L_55F_67L_, Q9UKT9] | -1.19 | 0.987 | 1.39 | 1.34
11 | LGCPICGFACTQKGNLLRHIKL [46L_47G_49P_50I_52G_53F_54A_55C_67L_, Q9UKT9] | 3.1 | 2.1 | 1.7 | 1.09
12 | LRCPICGFGCTQKGNLLRHIKL [46L_47R_49P_50I_52G_53F_54G_55C_67L_, Q9UKT9] | 2.74 | 2.14 | 2.33 | 2.47
13 | LYCPICGFGCTQKGNLLRHIKL [46L_47Y_49P_50I_52G_53F_54G_55C_67L_, Q9UKT9] | 3.31 | 2.96 | 2.48 | 1.46
14 | LQCPICGFACTQKGNLLRHIKL [46L_47Q_49P_50I_52G_53F_54A_55C_67L_, Q9UKT9] | 2.66 | 2.96 | 2.47 | 3.55
15 | LLCPICGFACTQKGNLLRHIKL [46L_47L_49P_50I_52G_53F_54A_55C_67L_, Q9UKT9] | 0.701 | 0.253 | 1.48 | 1.92
16 | LFCPICGFGCTQKGNLLRHIKL [46L_47F_49P_50I_52G_53F_54G_55C_67L_, Q9UKT9] | 3.06 | 2.74 | 2.03 | 1.48
17 | LICPICGFACTQKGNLLRHIKL [46L_47I_49P_50I_52G_53F_54A_55C_67L_, Q9UKT9] | 0.747 | 2.69 | 1.82 | 2.87
18 | LWCPICGFACTQKGNLLRHIKL [46L_47W_49P_50I_52G_53F_54A_55C_67L_, Q9UKT9] | 2.95 | 3.32 | 2.72 | 1.84
19 | LMCPICGFACTQKGNLLRHIKL [46L_47M_49P_50I_52G_53F_54A_55C_67L_, Q9UKT9] | 1.55 | 2.48 | 2.86 | 2.97

Reference: the supplement of paper PMC12645437, “Orthogonal IMiD-Degron Pairs Induce Selective Protein Degradation in Cells” (ACS Chemical Biology, 2025)
